This passage reports Potency results from PubChem BioAssay AID2549 (National Center for Advancing Translational Sciences (NCATS), 2010).

Structures are written as SMILES. “And” between values parts separate entries of the source, which are not always exact repeats. Identical values can stand only once. The campaign covered roughly 240,000 compounds. About 1,300 (0.54%) were called active. Entries that show only a call come without a potency. Inconclusive results (about 1%) are left out. Calls follow the shape of the dose curve; as a rule, active = well fitted inhibition curve with a large enough effect; inconclusive = small, poorly fitted or top-dose-only effect; inactive = flat fitted curve, though single readings scatter. For the sample, actives were picked, then their nearest neighbours and some compounds at random. More than one record can exist for a structure, and the calls need not agree. Where a SMILES comes first, the peptide text is derived from it. Bridges are numbered along the chain shown (N, C = ends).
Potency is read from the fitted curve at half-maximal effect.

Sequence of ATP-dependent DNA helicase Q1 (Homo sapiens) (P46063 whole entry, looked up): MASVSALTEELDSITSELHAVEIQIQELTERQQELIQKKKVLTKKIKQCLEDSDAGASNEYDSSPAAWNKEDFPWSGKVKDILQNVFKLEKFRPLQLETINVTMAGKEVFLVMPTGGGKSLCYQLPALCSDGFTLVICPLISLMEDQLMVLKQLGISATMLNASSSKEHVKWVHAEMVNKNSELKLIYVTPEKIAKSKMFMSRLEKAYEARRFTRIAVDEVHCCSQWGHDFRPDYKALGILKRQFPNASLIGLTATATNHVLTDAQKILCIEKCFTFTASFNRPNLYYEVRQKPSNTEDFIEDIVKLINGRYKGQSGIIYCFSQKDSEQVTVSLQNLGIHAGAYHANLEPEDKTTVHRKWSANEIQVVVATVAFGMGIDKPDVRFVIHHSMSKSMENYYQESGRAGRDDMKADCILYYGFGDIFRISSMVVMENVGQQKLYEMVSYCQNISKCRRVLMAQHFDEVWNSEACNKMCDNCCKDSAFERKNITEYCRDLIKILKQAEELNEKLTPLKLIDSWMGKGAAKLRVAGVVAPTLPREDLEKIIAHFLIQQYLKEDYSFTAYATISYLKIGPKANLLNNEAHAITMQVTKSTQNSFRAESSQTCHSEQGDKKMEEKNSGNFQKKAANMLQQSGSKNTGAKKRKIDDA

The target in this assay is ATP-dependent DNA helicase Q1 (Homo sapiens) (UniProt P46063). The assay is described as follows: qHTS Assay for Inhibitors of RecQ-Like Dna Helicase 1 (RECQ1). Also: nearly all actives have a fitted effect of over 30% in size. To be noted: RECQ1 DNA unwinding, red fluorescence kinetic read; series mostly up to 57.3 µM. In a few lines:
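50 nM RECQ1T1 preincubated 15 min with compound in Tris pH 8.0 buffer with MgCl2, DTT, Tween-20 and 2.5 ug/ml poly(dI-dC); started with 200 nM TAMRA/BHQ-2 forked duplex and 2 mM ATP. Unwinding read as fluorescence (525/598 nm), two reads 2 h apart.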
(qHTS replaces the single test concentration by a dilution series.)
Take `C=C1/C(=C\C=C2\CCCC3(C)C2CCC3C(C)/C=C/C(O)C2CC2)CC(O)CC1O` (stereo not drawn): the Potency entry was “inactive”.
For the molecule `C=C1CCN(C(CC(C)C)C(=O)NCc2cc(OC)c(OC)c(OC)c2)S(=O)(=O)c2ccccc21` (stereo not drawn), the Potency entry is “inactive”.
As for `CC[C@H](C)[C@H](NC(=O)[C@H](Cc1ccc(O)cc1)NC(=O)[C@@H](NC(=O)[C@H](CCCN=C(N)N)NC(=O)[C@@H](N)CC(=O)O)C(C)C)C(=O)N[C@@H](Cc1cnc[nH]1)C(=O)N1CCC[C@H]1C(=O)N[C@@H](Cc1ccccc1)C(=O)O`, the Potency result was “inactive”.
As to `O=C(NN1C(=O)C2C(C1=O)C1C=CC2C12CC2)c1ccccc1Cl` (stereo not drawn), the Potency result was “inactive”.
Take `COc1ccc(NC(=O)CSc2nc(NS(=O)(=O)c3ccc(C)cc3)cc(=O)[nH]2)cc1`: the Potency is 35.5 µM (active).
On to `CN(C)S(=O)(=O)Oc1ccccc1C(=O)Nc1ccccc1Cl`, for which the Potency result was “inactive”.
With `COc1ccc(CC(N)C(=O)NC2C(O)[C@H](n3cnc4c(N(C)C)ncnc43)O[C@@H]2CO)cc1` (stereo partly drawn), the Potency entry is “inactive”.
Take `CC(=O)Nc1ccc(S(=O)(=O)N2N=NC3C2C2CC4C3(CN(C(=O)OC(C)(C)C)S4(=O)=O)O2)cc1` (stereo not drawn): the Potency entry is “inactive”.
In the case of `CO[C@@]12[C@@H](COC(N)=O)C3=C(C(=O)C(C)=C(N)C3=O)N1C[C@@H]1N[C@@H]12`, the Potency result is “inactive”.
As to `O=C(N/N=C/C=C/c1ccco1)c1cccs1`, the Potency was 35.5 µM (active).
As to `Cc1ccc(CNC(=O)C2(C(F)(F)F)C/C(=C\CCO)CCCO2)o1` (stereo not drawn), the Potency entry was “inactive”.
`COc1ccc(CN2CCC(=O)c3ccccc3S2(=O)=O)cc1`: the Potency result was “inactive”.
Consider `S=C(NCCc1ccccc1)N1CCn2cccc2C1c1ccncc1` (stereo not drawn), for which the Potency entry is “inactive”.
In the case of `Cc1cc(=O)[nH]c(=S)[nH]1` it was “inactive”; in that of `COc1ccc(/C=N/NC(=O)c2ccncc2)cc1CN1CCCc2ccccc21`, “inactive”.
For `C/C=C(/C)C(=O)Nc1cccc(C2=NOC3(C2)C[C@@H](C(N)=O)N(C(=O)C2(C)CC2)C3)c1` (stereo partly drawn), the Potency entry is “inactive”.
`CCN(CC)/[N+]([O-])=N/Oc1cc(O/[N+]([O-])=N/N2CCCC2CO)c([N+](=O)[O-])cc1[N+](=O)[O-]` (stereo not drawn): the Potency entry is “inactive”.
Consider `Cn1cccc1/C=C1\SC(=O)N(CC(=O)Nc2ccc(F)cc2)C1=O`, for which the Potency result is “inactive”.
In the case of `Nc1ccc2c3c(cccc13)C(=O)NC2=O`, the Potency entry is “inactive and 25.1 µM (active)”.
Take `COc1ccc(C(CCN2CCOCC2)c2c(OC)cc(OC)c3c2OC(=O)CC3c2ccc(OC)cc2)cc1` (stereo not drawn): the Potency entry was “inactive”.
As for `O=C(N/N=C/c1sc(N2CCCCC2)nc1-c1cccs1)c1cccnc1`, the Potency is 10 µM (active).
For `O=C(CCC(=O)c1cccs1)NCc1ccccc1` the value was “inactive”.
`CC[C@H](C)[C@H](NC(=O)[C@H](CCCNC(=N)N)NC(=O)[C@H](CCCNC(=N)N)NC(=O)[C@H](CC(C)C)NC(=O)[C@H](Cc1ccccc1)NC(=O)CNC(=O)CNC(=O)[C@@H](N)Cc1ccc(O)cc1)C(=O)N[C@@H](CCCNC(=N)N)C(=O)N1CCC[C@H]1C(=O)N[C@@H](CCCCN)C(=O)N[C@@H](CC(C)C)C(=O)N[C@@H](CCCCN)C(=O)N[C@@H](Cc1c[nH]c2ccccc12)C(=O)N[C@@H](CC(=O)O)C(=O)N[C@@H](CC(N)=O)C(=O)N[C@@H](CCC(N)=O)C(=O)O`: the Potency result is “inactive”.
In the case of `O=C(CSc1ccc(-c2ccco2)nn1)NCc1ccc2c(c1)OCO2`, the Potency was 28.2 µM (active).
`O=C(NCc1ccccn1)[C@]1(C(F)(F)F)C[C@H](CCc2ccccc2)CCCO1`: the Potency result was “inactive”.
For `COC(=O)c1ccc(C(NC(=O)OCc2ccccc2)/C(F)=C/[C@@H](C)C(=O)O)cc1` (stereo partly drawn) the value was “inactive”; for `O=S(O)S(=O)(=O)O`, “inactive”; for `O=C1c2ccccc2C(=O)N1Cc1cc(-c2ccccc2Cl)no1`, 31.6 µM (active).
In the case of `O=[N+]([O-])c1ccccc1S(=O)(=O)Nc1cccc2cccnc12` it was “inactive”; in that of `Brc1ccc(CSc2ccc(-c3ccco3)nn2)cc1`, “inactive”; in that of `O=C1N/C(=C/c2cccn2-c2ccccc2)C(=O)N1c1cccc(Cl)c1`, “inactive”.
Consider `COc1ccccc1NC(=S)N1CCN(C(c2ccccc2)c2ccccc2)CC1`, for which the Potency entry is “inactive”.
On to `O=C(O)C1CC=CC2CCN(C3CCCCC3)C(=O)C21` (stereo not drawn), for which the Potency entry is “inactive”.
In the case of `CCCCOC(=O)c1ccc(NC(c2ccc(C)cc2)P(=O)(OC)OC)cc1` (stereo not drawn) it was 17.8 µM (active); in that of `COC(=O)CCc1ccccc1S(=O)(=O)N(CCC(=O)OC)Cc1ccccc1`, “inactive”; in that of `Cc1cc(=O)[nH]c(SCC(N)=O)c1C#N`, “inactive”.
With `COc1ccc(C2/C=C\CN(C(=O)c3ccc(C)cc3)C(Cc3ccccc3)C(=O)N2Cc2ccc(F)cc2)cc1` (stereo not drawn), the Potency result was “inactive”.
Regarding `O=C(NCc1ccccn1)c1cc(Br)ccc1Cl`, the Potency result was “inactive”.
`COc1ccc(CCNC(=O)CSc2nnc(CNC(=O)c3cccs3)o2)cc1OC`: the Potency entry is “inactive”.
As to `Cc1ccc(C)c(SCc2nc3sc(C(=O)O)c(C)c3c(=O)[nH]2)c1`, the Potency result was “inactive”.
Regarding `C[C@@H]1C(c2ccc(F)cc2)=NN(c2ccc(Br)cc2)[C@H]1C(=O)N1CCOC1=O`, the Potency is 25.1 µM (active).
With `CCc1nnc(NC(=O)c2cccc(S(=O)(=O)N(C)c3ccc(OC)cc3)c2)s1`, the Potency result is “inactive”.
As to `COc1ccc(Br)cc1C1C2C=CCC(C)C2C(=O)N1Cc1ccccc1` (stereo not drawn), the Potency result is “inactive”.
In the case of `CCC(C)NC(=O)CSC1=Nc2ccccc2C2=NC(CCC(=O)NCc3ccco3)C(=O)N12` (stereo not drawn) it was “inactive”; in that of `CCc1nnc(NC(=O)c2sc3nc(C)cc(COC)c3c2N)s1`, “inactive”.
Regarding `NCCC(=O)c1ccccc1N`, the Potency entry was “inactive”.
Take `COc1cccc(C(=O)Nc2c3c(nn2-c2cccc(C)c2C)CS(=O)(=O)C3)c1OC`: the Potency result is “inactive”.
Consider `COc1ccc(NC(=O)COc2ccc(C(=O)OCC(=O)N(C)C3CCS(=O)(=O)C3)cc2OC)cc1` (stereo not drawn), for which the Potency result was “inactive”.
With `CC12CCC(C(=O)N(NC(=O)c3ccccc3O)C1=O)C2(C)C` (stereo not drawn), the Potency was 39.8 µM (active).
`Clc1ccccc1CSc1nnc(-c2ccco2)c(-c2ccco2)n1`: the Potency is 35.5 µM (active).
For `Cc1ccc(Nc2c3c(nc4ccccc24)CCC3)cc1`, the Potency result is “inactive”.
In the case of `C[C@@H](O)[C@@H]1NC(=O)[C@H](CCCCN)NC(=O)[C@H](Cc2c[nH]c3ccccc23)NC(=O)[C@H](Cc2ccccc2)NC(=O)[C@H](Cc2ccccc2)NC(=O)[C@H](CC(N)=O)NC(=O)[C@H](CCCCN)NC(=O)[C@@H](NC(=O)[C@@H]2CCCN2)CSSC[C@@H](C(=O)N[C@@H](CCCCN)C(=O)O)NC(=O)[C@H](CO)NC(=O)[C@H](CO)NC(=O)[C@H](Cc2ccccc2)NC1=O` (H-PCKNFFWKTFSSCK-OH; disulfide 2-13) it was “inactive”; in that of `Cc1ccc(NC(=O)CSc2nnc(CNC(=O)c3ccccc3F)o2)cc1`, “inactive”.
In the case of `CCC(C)[C@@H](N)C(=O)O` (stereo partly drawn) it was “inactive”; in that of `O=C1c2cccnc2C(=O)N1Cc1cccs1`, “inactive”; in that of `Cc1cc(/C=N/NC(=O)c2cccnc2)c(C)n1CC(C)C`, “inactive”.
In the case of `O=C1CSC(=S)N1/N=C/c1ccc(O)c([N+](=O)[O-])c1`, the Potency was 25.1 µM (active).
With `O=C(NCc1ccccc1)C1=C[C@H](C2CC2)C[C@H](OCc2ccc(CO)cc2)O1`, the Potency entry is “inactive”.
